Results reported in PubChem BioAssay AID488890 (Southern Research Specialized Biocontainment Screening …, 2010).
The campaign covered roughly 320,000 compounds. About 1,300 (0.41%) were called active. Another 3% or so got no clear call; they are omitted. How the calls were made is not given here. Not all results are given here. Measured potencies and affinities stand elsewhere.

Test: growth inhibition of non-replicating M. tuberculosis (AID 488890);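 further: plate controls were DMSO cells for no effect and high antibiotic wells for full effect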
Conditions: Mycobacterium tuberculosis non-replicating, at 25 µM, stronger effect = higher value

| Compound | inhibition [%] |
| --- | --- |
| N=c1c(S(=O)(=O)c2ccc(Cl)cc2)cc2c(=O)n3ccccc3nc2n1CCc1ccccc1 | 16.6 |
| Cc1ccc(C)c(OCCCN2CCCC2)c1 | -3.13 |
| Fc1ccccc1/C=N/Nc1nc2ccccc2o1 | 14.1 |
| Oc1ccc(/C=N/Nc2ncc(Br)cn2)c(O)c1 | 57.8 |
| Oc1ccc(Br)cc1/C=N/Nc1ncc(-c2ccccc2)cn1 | 1.56 |
| Brc1ccc(/C=N/Nc2nc3ccccc3o2)cc1 | 0.82 |
| Clc1cc(Cl)cc(NC2=NCCS2)c1 | 5.95 |
| COc1ccc(S(=O)(=O)n2oc(=O)cc2-c2ccccc2)cc1OC | -6.84 |
| Cc1occc1C(=O)NC1CCCc2ccccc21 (centres undefined) | 3.75 |
| Cc1ccc(NC(=O)COc2ncnc3sccc23)cc1S(=O)(=O)N(C)C | 7.74 |
| Cc1c(C#N)c2ccccc2n1C | -15.1 |
| COC(=O)C1CC(=O)N(c2ccc(C)cc2)C1 (centres undefined) | 24.5 |
| O=C(O)C1CC(=O)N(c2ccc(OCc3ccccc3Cl)cc2)C1 (centres undefined) | 31.4 |
| NC(=O)C1CC(=O)N(c2ccc(OCc3ccccc3Cl)cc2)C1 (centres undefined) | 58.3 |
| COc1ccc(N2CC(C(=O)OCC(=O)c3ccc(C)cc3)CC2=O)cc1 (centres undefined) | 23.6 |
| O=C(OCc1ccccc1Cl)C1CC(=O)N(Cc2ccco2)C1 (centres undefined) | 12.3 |
| COc1cccc(COC(=O)C2CC(=O)N(Cc3ccc(C)cc3)C2)c1OC (centres undefined) | 76.5 |
| O=C1N(Cc2cccnc2)C[C@@H]2C[C@@H](c3cccc(OCc4ccccc4)c3)N3CCC[C@@]123 | 13.3 |
| O=C(C1CCCN(C2CC(=O)N(c3ccc(Cl)cc3)C2=O)C1)N1CCCC1 (centres undefined) | 62.9 |
| COc1cc(/C=N/NC(=O)c2cc(C)oc2C)cc(OC)c1OC | 5.12 |
| Cc1cc(C(=O)OC(C)C(=O)N2CCc3ccccc32)ccc1[N+](=O)[O-] (centres undefined) | -2.01 |
| C=CCc1ccc(OCCCCOc2ccc(C(=O)O)cc2)c(OC)c1 | 65.2 |
| CCOc1ccc(C(=O)OCC(=O)N(Cc2ccccc2)Cc2ccccc2)cc1OC | 6.46 |
| CCN(C(=O)COn1nnc2ccc(S(=O)(=O)N(C)C)cc21)C1CCS(=O)(=O)C1 (centres undefined) | -12 |
| Cc1ccccc1OC1CCN(C(=O)C2CCC(=O)N(C3CCCC3)C2)CC1 (centres undefined) | -4.05 |
| COc1ccnc2c1c(=O)n(Cc1ccc(Cl)cc1Cl)c(=O)n2C | 7.37 |
| COc1ccc(OC)c(S(=O)(=O)NCC(=O)O)c1 | -1.93 |

| Compound | inhibition [%] |
| --- | --- |
| C[C@H](CO)N1C[C@H](C)[C@@H](CN(C)S(C)(=O)=O)Oc2ccc(NC(=O)C3CCCCC3)cc2C1=O | -13.1 |
| O=c1cc(-c2ccccc2)oc2cc(O)cc(O)c12 | 9.39 |
| O=c1cc(-c2ccc(O)cc2)oc2cc(O)cc(O)c12 | 20.1 |
| CCOC(=O)c1ccc(NC(C)=O)c([N+](=O)[O-])c1 | -2.26 |
| CCOC(=O)c1ccc([N+](=O)[O-])cc1NC(C)=O | -5.06 |
| Cc1cc(S(=O)(=O)NCCCn2ccnc2)c(C)cc1Cl | 21.8 |
| Cc1ccc(NC(=O)C2C3C=CC4(O3)C2C(=O)N(CCN2CCOCC2)C4C(=O)NC2CCCCC2)cc1C (centres undefined) | 4.86 |
| COc1ccc(Cl)cc1S(=O)(=O)NC(C)C(=O)NCc1cccnc1 (centres undefined) | 0.53 |
| COc1ccc2c(c1O)C(=O)c1ccccc1C2=O | -8.36 |
| CNc1c(C(=O)O)ccc2c1C(=O)c1ccccc1C2=O | -14.2 |
| CCc1ccccc1NS(=O)(=O)c1cc(C)ccc1OC | 16.3 |
| CCOc1ccc2nc(NCCCO)[nH]c2c1 | 2.84 |
| O=C(O)c1cccc(S(=O)(=O)Nc2cc(Cl)ccc2Cl)c1 | 13.1 |
| COc1ccc(NC(=O)C2CCN(S(=O)(=O)c3ccc(Br)s3)CC2)cc1OC | -2.33 |
| Cc1[nH]nc2c1C(c1ccc(Cl)cc1)C(C#N)=C(N)O2 (centres undefined) | -2.67 |
| Cc1[nH]nc2c1C(c1ccc(-c3ccccc3C#N)o1)C(C#N)=C(N)O2 (centres undefined) | 49.7 |
| CCCc1[nH]nc2c1C(c1cccc(OC(=O)c3ccco3)c1)C(C#N)=C(N)O2 (centres undefined) | 17.8 |
| Cc1ccc(C2C(C#N)=C(N)Oc3n[nH]c(C)c32)cc1 (centres undefined) | -4.34 |
| COc1ccc(Br)cc1CNc1ccc(N2CCOCC2)cc1 | 24 |
| CCCCN(C(=O)C1CC(=O)N(c2ccc3c(c2)OCCO3)C1)c1c(N)n(CCCC)c(=O)[nH]c1=O (centres undefined) | 0.16 |
| Cc1ccccc1NC(=O)c1nn(C)c2c1CS(=O)(=O)c1ccccc1-2 | -16.9 |
| O=C(O)C1CC(O)CN1S(=O)(=O)c1ccc2ccccc2c1 (centres undefined) | 8.45 |
| O=C(Oc1cccnc1)c1ccc(Cl)cc1 | 8.07 |
| O=C(Oc1cccnc1)c1cccc(Cl)c1 | 51.8 |
| CCOC(=O)C1CCCc2c1[nH]c1c(C(=O)O)cccc21 (centres undefined) | 67.3 |
| CCOC(=O)c1ccc2[nH]c3c(c2c1)CCCC3C(=O)OCC (centres undefined) | 64.3 |
| CCOC(=O)c1c(C)nc2ccccn12 | 6.28 |

| Compound | inhibition [%] |
| --- | --- |
| CCOC(=O)c1c(C)nc2ccc(C)cn12 | 37 |
| CC1Cc2cc(/C=C3/SC(N4CCC(C(N)=O)CC4)=NC3=O)ccc2O1 (centres undefined) | 21.7 |
| CC1Cc2cc(/C=C3/SC(=S)N(C)C3=O)ccc2O1 (centres undefined) | 5.53 |
| COC(=O)c1ccc(C23CC4(C2)[C@H](CN(C)[C@@H]4c2ccccc2)C3c2ccccc2)cc1 (some centres undefined) | -17.5 |
| Cc1ccc(N2CC(=O)Nc3c(sc4nc(C)cc(C)c34)C2=O)cc1 | 7.84 |
| O=C(CNC(=O)c1ccc(Cl)cc1)Nc1ccc(S(=O)(=O)Nc2ncccn2)cc1 | 19.6 |
| Cc1ccnc(NC(=O)CN(C)S(=O)(=O)c2cccc3nsnc23)c1 | 4.38 |
| O=C1C=CC(=O)N1Cc1ccccc1 | 33.7 |
| Cc1nc2ccccc2c(=O)n1N(c1ccccc1)c1ccccc1 | 40 |
| O=C(Nc1cccc(F)c1)C1CCCN1C(=O)OCc1ccccc1 (centres undefined) | -8.2 |
| COc1ccc(-c2cc(C(=O)O)no2)cc1 | 9.82 |
| COc1ccc(-c2cc(C(=O)NC(C)C)no2)cc1 | 2.59 |
| Brc1ccc2nc3c(n2c1)CCCC3 | 40.8 |
| CC(C)(C)S(=O)(=O)c1ccc2nc3c(n2c1)CCCC3 | 12.6 |
| CN(c1ccccc1C(=O)O)S(C)(=O)=O | -5.19 |
| CC1(c2ccccc2Cl)NC(=O)N(CC(=O)N2CCN(S(=O)(=O)c3ccccc3)CC2)C1=O (centres undefined) | -5.46 |
| O=C(CNC(=O)c1ccco1)N/N=C/c1ccccc1[N+](=O)[O-] | -2.46 |
| CC(=O)Nc1nc(-c2cccs2)cs1 | 18.4 |
| O=C(Nc1nc2ccccc2s1)c1ccc([N+](=O)[O-])o1 | 64.8 |
| O=C(Nc1nc(-c2cccs2)cs1)c1ccco1 | 25.2 |
| Cc1ccccc1C(=O)N1CCN(c2ccc(NC(=O)c3ccc([N+](=O)[O-])o3)cc2)CC1 | 78.2 |
| O=C(Nc1nc2c(F)cccc2s1)c1ccc([N+](=O)[O-])o1 | 65.5 |
| O=C(Nc1ccc(N2CCN(C(=O)c3cccs3)CC2)cc1)c1ccc(Br)o1 | 67.5 |
| O=C(Nc1ccc(N2CCN(C(=O)c3cccs3)CC2)cc1)c1ccco1 | -3.51 |
| CC(C)C(=O)N1CCN(c2ccc(NC(=O)c3ccc(Br)o3)cc2)CC1 | 8.34 |
